Laboratory results as given in PubChem BioAssay (Tox21).
Inconclusive results are not listed. Calls of active or inactive are those of the source. Unless noted, the call rests on the fitted dose curve; in most records, active means well fitted curve in the direction sought with a large enough effect in the repeat runs; inconclusive means weak or mixed curves; inactive means no such curve, though single readings can be large; an effect the other way counts as inactive or inconclusive.

What was measured:
[1] = qHTS assay to identify small molecule agonists of the sonic hedgehog signaling (Shh) pathway - cell viability counter screen (AID 1259366); further: nearly all actives have a fitted effect of over 50% in size
Procedure, shortened: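 NIH/3T3-derived 3T3 Gli1-Luc cells (stable Gli1-responsive firefly luciferase reporter) were seeded, rested 4 hr at 37 C/5% CO2, then exposed to compounds in DMSO for 24 hr; viability was read by CellTiter-Fluor fluorescence in the same wells.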

[2] = qHTS assay to identify small molecule antagonists of the sonic hedgehog signaling (Shh) pathway - cell viability counter screen (AID 1259367); further: nearly all actives have a fitted effect of over 55% in size
Procedure, shortened: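 Cells: 3T3 Gli1-Luc, 2,000/well, 4 hr pre-incubation. Compounds in DMSO, then conditioned medium. Incubation 24 hr, 37C, 5% CO2. CellTiter-Fluor at 23 hr, 1 hr, fluorescence.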

[3] = qHTS assay to identify small molecule agonists of the sonic hedgehog signaling (Shh) pathway (AID 1259368; calls by dose curve; further: series mostly up to about 92 µM; nearly all actives have a fitted effect of over 15% in size)
Procedure, shortened: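 3T3Gli1-Luc (NIH/3T3 clone, stable Gli1-Luc); 4 hr pre-incubation, then cpd in DMSO 24 hr, 37 C/5% CO2; luciferase reagent 30 min RT; luminescence.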

[4] = qHTS assay to identify small molecule agonists of the androgen receptor (AR) signaling pathway in the presence of an antagonist - cell viability counter screen (AID 1259379);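 further: MDA-kb2 human breast cancer cells carrying an MMTV luciferase reporter; series mostly up to about 92 µM; nearly all actives have a fitted effect of over 25% in size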
Procedure, shortened: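 Cells: MDA-kb2 (MMTV-luc, AR and GR elements), 3,000/well, 5 hr settle. Added: nilutamide 3.0uM final, then compounds (15 conc.). Incubation: 16 hr, 37C, no CO2. Read-out: CellTiter-Fluor, 1 hr, fluorescence.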

[5] = qHTS assay to identify small molecule agonists of the estrogen receptor beta (ER-beta) signaling pathway - cell viability counter screen (AID 1259380); further: nearly all actives have a fitted effect of over 30% in size
Procedure, shortened: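 HEK293T ER-beta-UAS-bla; 2% CS-FBS; 6 hr pre-plate, 16 hr cpd at 37C/5% CO2; LiveBLAzer read first, then CellTiter-Glo 30 min RT, luminescence.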

[6] = qHTS assay to identify small molecule antagonists of the estrogen receptor beta (ER-beta) signaling pathway - cell viability counter screen (AID 1259382); further: series mostly up to about 92 µM; nearly all actives have a fitted effect of over 55% in size
Procedure, shortened: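 Cells: ER-beta-UAS-bla HEK293T, 2,000/well, 2% CS-FBS, 6 hr settle. Cpd + E2 (1nM final), 16 hr, 37C/5% CO2. Bla FRET substrate 2 hr RT, then CellTiter-Glo 30 min RT, luminescence.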

[7] = molecular target: Estrogen receptor (Homo sapiens) (UniProt P03372); assay: qHTS assay to identify small molecule agonists of the estrogen receptor alpha (ER-alpha) signaling pathway in the presence of an antagonist (AID 1259383; calls by dose curve; further: top concentration of the series differs between compounds; nearly all actives have a fitted effect of over 15% in size)
Chain of Estrogen receptor (Homo sapiens) (P03372 whole entry, looked up): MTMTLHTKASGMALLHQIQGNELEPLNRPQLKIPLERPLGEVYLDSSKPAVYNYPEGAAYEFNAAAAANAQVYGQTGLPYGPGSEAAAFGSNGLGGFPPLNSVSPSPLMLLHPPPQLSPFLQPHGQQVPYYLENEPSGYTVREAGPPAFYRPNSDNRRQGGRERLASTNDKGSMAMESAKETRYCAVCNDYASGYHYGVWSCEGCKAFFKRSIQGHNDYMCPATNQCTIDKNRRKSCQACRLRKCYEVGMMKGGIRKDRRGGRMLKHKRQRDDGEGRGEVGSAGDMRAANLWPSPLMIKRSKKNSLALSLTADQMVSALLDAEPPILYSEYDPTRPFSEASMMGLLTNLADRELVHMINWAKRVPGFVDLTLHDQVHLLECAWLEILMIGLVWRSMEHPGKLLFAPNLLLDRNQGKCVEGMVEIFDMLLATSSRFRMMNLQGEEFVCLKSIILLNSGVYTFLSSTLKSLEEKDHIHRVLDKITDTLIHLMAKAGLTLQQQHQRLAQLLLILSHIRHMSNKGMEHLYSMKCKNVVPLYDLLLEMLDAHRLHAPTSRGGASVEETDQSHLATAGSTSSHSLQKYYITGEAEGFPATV
Procedure, shortened: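 VM7Luc4E2, endog. ER-alpha + 4×ERE-luc; charcoal-stripped FBS, phenol red-free, 5 d; 24hr plating; +10.0nM ICI-182,780 (final); cpds 15 conc, 22hr, 37C/5% CO2; ONE-Glo luminescence.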

[8] = qHTS assay to identify small molecule agonists or antagonists of the thyroid stimulating hormone receptor (TSHR) signaling pathway - wild type cell line counter screen (AID 1259384; calls by dose curve)
Procedure, shortened: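 Counter screen in untransfected Hek293: compounds (15-point titration, triplicate) plus phosphodiesterase inhibitor Ro20-1724 added after 18 h plating; 30 min RT. Intracellular cAMP via competitive d2/cryptate immunoassay, 1 h incubation.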

[9] = molecular target: Thyrotropin receptor (Homo sapiens) (UniProt P16473); assay: qHTS assay to identify small molecule antagonists of the thyroid stimulating hormone receptor (TSHR) signaling pathway (AID 1259385; calls by dose curve; further: nearly all actives have a fitted effect of over 20% in size)
Chain of Thyrotropin receptor (Homo sapiens) (P16473 whole entry, looked up): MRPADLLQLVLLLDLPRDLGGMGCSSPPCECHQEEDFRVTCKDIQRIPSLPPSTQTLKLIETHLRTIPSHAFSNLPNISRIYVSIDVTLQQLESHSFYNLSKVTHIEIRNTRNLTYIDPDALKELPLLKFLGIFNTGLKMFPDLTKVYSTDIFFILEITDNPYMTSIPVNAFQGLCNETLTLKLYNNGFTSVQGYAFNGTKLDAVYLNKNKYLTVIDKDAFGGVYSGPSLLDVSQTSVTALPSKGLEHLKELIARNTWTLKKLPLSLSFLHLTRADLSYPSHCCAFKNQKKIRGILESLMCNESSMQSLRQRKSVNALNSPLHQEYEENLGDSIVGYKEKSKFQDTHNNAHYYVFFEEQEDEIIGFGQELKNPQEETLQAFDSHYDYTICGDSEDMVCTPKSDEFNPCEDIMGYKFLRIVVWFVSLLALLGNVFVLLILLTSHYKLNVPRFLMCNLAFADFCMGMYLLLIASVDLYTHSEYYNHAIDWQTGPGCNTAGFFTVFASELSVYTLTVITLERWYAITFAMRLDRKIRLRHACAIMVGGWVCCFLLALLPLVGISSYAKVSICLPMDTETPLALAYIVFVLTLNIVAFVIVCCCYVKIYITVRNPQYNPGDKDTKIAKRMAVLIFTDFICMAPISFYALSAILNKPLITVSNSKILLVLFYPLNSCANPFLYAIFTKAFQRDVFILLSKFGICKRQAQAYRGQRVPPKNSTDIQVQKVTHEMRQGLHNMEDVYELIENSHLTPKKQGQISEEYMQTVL
Procedure, shortened: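 Antagonist mode: compound-treated TSHR-expressing HEK293 cells were stimulated with 1.5 ng/mL TSH (final) in presence of Ro20-1724 for 30 min at RT. HTRF cAMP detection after 1 h; each compound tested at 15 concentrations, triplicate.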

[10] = qHTS assay to identify small molecule agonists of the estrogen receptor alpha (ER-alpha) signaling pathway in the presence of an antagonist - cell viability counter screen (AID 1259386);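 further: series mostly up to about 92 µM; cells exposed to compounds for 22 h at 37 °C before the viability read; nearly all actives have a fitted effect of over 30% in size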
Procedure, shortened: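 VM7Luc4E2, stripped-serum pre-culture 5 d; 24hr plating; +ICI-182,780 10.0nM final; cpds 15 conc, 22hr, 37C/5% CO2; CellTiter-Fluor added at 21hr, fluorescence 1hr later.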

[11] = molecular target: Progesterone receptor (Homo sapiens) (UniProt P06401); assay: qHTS assay to identify small molecule agonists of the progesterone receptor (PR) signaling pathway (AID 1346784; calls by dose curve; further: nearly all actives have a fitted effect of over 30% in size)
Chain of Progesterone receptor (Homo sapiens) (P06401 whole entry, looked up): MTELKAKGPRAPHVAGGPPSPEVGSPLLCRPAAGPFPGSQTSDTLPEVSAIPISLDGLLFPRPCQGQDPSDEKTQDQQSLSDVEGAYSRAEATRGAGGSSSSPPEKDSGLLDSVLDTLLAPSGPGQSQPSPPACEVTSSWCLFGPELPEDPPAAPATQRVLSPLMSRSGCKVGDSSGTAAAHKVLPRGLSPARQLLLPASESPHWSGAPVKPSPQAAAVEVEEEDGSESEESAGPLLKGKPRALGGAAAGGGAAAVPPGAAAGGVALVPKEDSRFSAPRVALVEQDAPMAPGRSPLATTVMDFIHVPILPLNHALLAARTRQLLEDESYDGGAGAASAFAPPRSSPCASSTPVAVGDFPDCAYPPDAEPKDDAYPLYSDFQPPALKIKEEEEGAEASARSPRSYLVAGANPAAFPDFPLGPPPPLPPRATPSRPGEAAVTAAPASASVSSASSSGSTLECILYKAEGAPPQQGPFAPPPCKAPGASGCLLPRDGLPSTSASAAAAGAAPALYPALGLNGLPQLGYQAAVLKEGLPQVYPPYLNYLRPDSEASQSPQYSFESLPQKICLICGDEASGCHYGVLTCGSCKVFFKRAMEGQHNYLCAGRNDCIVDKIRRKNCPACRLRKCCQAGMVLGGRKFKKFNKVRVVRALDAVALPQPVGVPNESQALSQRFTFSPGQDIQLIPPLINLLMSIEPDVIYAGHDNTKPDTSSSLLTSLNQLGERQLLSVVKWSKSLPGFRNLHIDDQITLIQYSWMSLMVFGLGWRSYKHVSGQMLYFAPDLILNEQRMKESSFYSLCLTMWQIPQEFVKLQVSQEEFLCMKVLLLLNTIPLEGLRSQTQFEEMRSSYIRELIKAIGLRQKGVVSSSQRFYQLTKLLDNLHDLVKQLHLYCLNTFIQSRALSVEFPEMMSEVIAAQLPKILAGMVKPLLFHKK
Procedure, shortened: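 PR-UAS-bla HEK 293T cells carrying a UAS-driven beta-lactamase reporter were seeded in medium with 2% charcoal-stripped FBS, preincubated 6 hr at 37C, then exposed to compounds in DMSO for 16 hr; agonism was read by LiveBLAzer B/G FRET fluorescence.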

[12] = molecular target: Progesterone receptor (Homo sapiens) (UniProt P06401); assay: qHTS assay to identify small molecule antagonists of the progesterone receptor (PR) signaling pathway (AID 1346795; active means well fitted inhibition curve with a large enough effect in the signal ratio in the repeat runs, not every such curve was filed as active; the % refers to the signal ratio; further: potency means the concentration at half of the fitted maximal effect)
Procedure, shortened: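 PR-UAS-bla HEK293T cells carrying a UAS-driven beta-lactamase reporter were plated in medium with 2% charcoal-stripped FBS and rested 6 hr at 37C. Compounds were added with 1 nM R5020 (final) for 16 hr, then FRET substrate loaded 2 hr at room temperature.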

[13] = qHTS assay to identify small molecule antagonists of the progesterone receptor (PR) signaling pathway - cell viability counter screen (AID 1346798); further: series mostly up to about 92 µM; nearly all actives have a fitted effect of over 50% in size
Procedure, shortened: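 PR-UAS-bla HEK293T cells in medium with 2% charcoal-stripped FBS were treated with compounds plus R5020 for 16 hr at 37C. Cell viability was then read by CellTiter-Glo luminescence after 30 min at room temperature in the same wells.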

[14] = qHTS assay to identify small molecule agonists of the progesterone receptor (PR) signaling pathway - cell viability counter screen (AID 1346799; calls by dose curve; further: nearly all actives have a fitted effect of over 45% in size)
Procedure, shortened: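 PR-UAS-bla HEK293T cells, 3,000 per well in medium with 2% charcoal-stripped FBS, were preincubated 6 hr at 37C, then exposed to compounds for 16 hr; viability was read as CellTiter-Glo luminescence after 30 min at room temperature.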

[15] = qHTS assay to identify small molecule antagonists of the TGF-beta/Smad signaling pathway - cell viability counter screen (AID 1346824); further: nearly all actives have a fitted effect of over 50% in size
Procedure, shortened: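 Cytotoxicity counter-screen run in the same wells as the beta-lactamase Smad reporter read: CellTiter-Glo luminescence after 30 min at room temperature. HEK 293T SBE-bla cells had 5 hr compound exposure at 37 C with TGF-beta1 (0.25 ng/mL stock).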

[16] = qHTS assay to identify small molecule agonists of the TGF-beta/Smad signaling pathway - cell viability counter screen (AID 1346829); further: top concentration of the series differs between compounds; nearly all actives have a fitted effect of over 45% in size
Procedure, shortened: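 In parallel with the Smad reporter read, viability of HEK 293T cells stably carrying SBE-bla is quantified by ATP luminescence following 5 hr compound treatment.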

[17] = molecular target: Estrogen receptor beta (Homo sapiens) (UniProt Q92731); assay: qHTS assay to identify small molecule agonists of the estrogen receptor beta (ER-beta) signaling pathway (AID 1259377; active means well fitted activation curve with a large enough effect in the signal ratio in the repeat runs, not every such curve was filed as active; the % refers to the signal ratio; further: potency means the concentration at half of the fitted maximal effect)
Chain of Estrogen receptor beta (Homo sapiens) (Q92731 whole entry, looked up): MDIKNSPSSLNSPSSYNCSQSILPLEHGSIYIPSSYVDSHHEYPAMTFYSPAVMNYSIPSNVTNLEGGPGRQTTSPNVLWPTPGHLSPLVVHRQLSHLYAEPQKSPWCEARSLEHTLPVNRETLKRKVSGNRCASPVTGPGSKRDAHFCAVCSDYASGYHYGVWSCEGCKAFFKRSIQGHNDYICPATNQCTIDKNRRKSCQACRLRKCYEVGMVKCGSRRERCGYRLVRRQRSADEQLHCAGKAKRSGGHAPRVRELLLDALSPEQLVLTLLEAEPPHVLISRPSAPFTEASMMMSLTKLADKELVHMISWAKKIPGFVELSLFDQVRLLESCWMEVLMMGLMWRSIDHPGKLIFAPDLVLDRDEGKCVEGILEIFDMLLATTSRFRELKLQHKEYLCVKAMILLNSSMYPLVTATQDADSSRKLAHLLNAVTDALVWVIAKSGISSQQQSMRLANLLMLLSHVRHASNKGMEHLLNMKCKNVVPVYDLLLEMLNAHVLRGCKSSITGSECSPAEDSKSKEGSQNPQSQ
Procedure, shortened: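 ER-beta-UAS-bla HEK293T (GripTite) cells carrying a UAS-driven beta-lactamase reporter, in medium with 2% charcoal-stripped FBS, were exposed to compounds for 16 hr at 37C; LiveBLAzer B/G FRET substrate was then added and fluorescence read after 2 hours at room temperature.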

[18] = molecular target: Androgen receptor (Homo sapiens) (UniProt P10275); assay: qHTS assay to identify small molecule agonists of the androgen receptor (AR) signaling pathway in the presence of an antagonist (AID 1259381; calls by dose curve; further: nearly all actives have a fitted effect of over 15% in size)
Chain of Androgen receptor (Homo sapiens) (P10275 whole entry, looked up): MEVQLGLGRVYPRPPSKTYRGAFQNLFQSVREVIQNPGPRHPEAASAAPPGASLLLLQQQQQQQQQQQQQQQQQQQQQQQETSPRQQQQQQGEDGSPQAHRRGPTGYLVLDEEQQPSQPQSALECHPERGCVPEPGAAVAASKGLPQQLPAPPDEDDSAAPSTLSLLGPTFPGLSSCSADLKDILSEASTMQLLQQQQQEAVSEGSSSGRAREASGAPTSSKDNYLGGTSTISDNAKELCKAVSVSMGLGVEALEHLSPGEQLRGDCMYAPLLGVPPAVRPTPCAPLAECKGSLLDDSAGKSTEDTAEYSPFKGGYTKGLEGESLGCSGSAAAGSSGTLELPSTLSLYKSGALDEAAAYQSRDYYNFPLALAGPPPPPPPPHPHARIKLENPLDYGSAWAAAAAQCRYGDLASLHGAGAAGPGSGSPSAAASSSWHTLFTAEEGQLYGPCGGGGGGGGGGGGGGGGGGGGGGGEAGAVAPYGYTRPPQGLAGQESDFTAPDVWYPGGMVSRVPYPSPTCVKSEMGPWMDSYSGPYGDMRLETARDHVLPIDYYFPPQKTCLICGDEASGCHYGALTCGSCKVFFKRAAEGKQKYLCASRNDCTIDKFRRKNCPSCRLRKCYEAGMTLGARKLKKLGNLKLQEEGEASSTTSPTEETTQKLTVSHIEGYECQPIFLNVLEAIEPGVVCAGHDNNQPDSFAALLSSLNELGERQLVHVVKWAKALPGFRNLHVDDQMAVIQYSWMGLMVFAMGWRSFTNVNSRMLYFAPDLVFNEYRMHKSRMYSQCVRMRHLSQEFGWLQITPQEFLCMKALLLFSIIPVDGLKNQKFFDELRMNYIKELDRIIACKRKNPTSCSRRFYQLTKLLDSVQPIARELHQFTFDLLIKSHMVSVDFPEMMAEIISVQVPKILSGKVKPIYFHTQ
Procedure, shortened: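 MDA-kb2 cells, 3,000/well, rested 5hr at 37C/0% CO2 → nilutamide 3.0uM final or buffer → compounds, 15 conc. → 16hr at 37C → ONE-Glo, 30min RT → luminescence.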

[19] = molecular target: Estrogen receptor beta (Homo sapiens) (UniProt Q92731); assay: qHTS assay to identify small molecule antagonists of the estrogen receptor beta (ER-beta) signaling pathway (AID 1259378; active means well fitted inhibition curve with a large enough effect in the signal ratio in the repeat runs, not every such curve was filed as active; the % refers to the signal ratio)
Procedure, shortened: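 Antagonist mode: compounds added to beta-lactamase reporter HEK293T ER-beta-UAS cells stimulated with E2 (1nM final), 16 hr at 37C. LiveBLAzer B/G FRET substrate, 2 hours room temperature, fluorescence read-out.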

Measured: Potency

CC(=O)c1ccc(OCC(=O)N2CCCCC2)cc1
not listed: [17] | [18] | [19]
inactive: all other assays above

CCCCCC1CCCC(=O)O1 (configuration not stated)
not listed: [7] | [12] | [14] | [18] | [19]
inactive: all other assays above

C1=C\CC/C=C\CC/1
not listed: [8] | [9] | [13] | [17] | [18] | [19]
inactive: all other assays above

COc1cc2c3cc1Oc1cc(ccc1O)C[C@@H]1c4c(cc(OC)c(O)c4Oc4ccc(cc4)C[C@@H]3N(C)CC2)CC[N+]1(C)C
active: [17] 26.6 µM
not listed: [7] | [18] | [19]
inactive: all other assays above

CNC(=O)NC
not listed: [10] | [15] | [19]
inactive: all other assays above

CCCC(C)CC (configuration not stated)
not listed: [4] | [7] | [18] | [19]
inactive: all other assays above

C[CH2][Ge]([Cl])([CH2]C)[CH2]C
not listed: [7] | [14] | [18] | [19]
inactive: all other assays above

CC1CCC(C(C)(C)S)C(=O)C1 (configuration not stated)
not listed: [18] | [19]
inactive: all other assays above

C=C(C)[C@@H]1CC[C@@H](C)C[C@@H]1O
not listed: [4] | [7] | [17] | [18] | [19]
inactive: all other assays above

CCCCCCCCCCCCCC(=O)OC
not listed: [5] | [10] | [19]
inactive: all other assays above

CCOC(=O)OCC/C(SC(=O)OCC)=C(\C)N(C=O)Cc1cnc(C)nc1N
not listed: [4] | [7] | [13] | [18]
inactive: all other assays above

NC(=O)NNC(N)=O
not listed: [4] | [10] | [13] | [18]
inactive: all other assays above

c1ccc(CNc2ncnc3nc[nH]c23)cc1
not listed: [7] | [13] | [14] | [18] | [19]
inactive: all other assays above

CN(C1CCCCC1)S(=O)(=O)c1ccccc1N
active: [12] 17.2 µM
not listed: [7] | [18] | [19]
inactive: all other assays above
